# Assay results taken from the supplement of paper PMC8728848.
# The sample as a whole holds a higher share of the strongest signals than the screen did.
# B1: MIC1 (Toxoplasma gondii), O00834 (protein)
# chain: VGPEAYGEASHSHSPASGRYIQQMLDQRCQEIAAELCQSGLRKMCVPSSRIVARNAVGITHQNTLQWRCFDTASLLESNQENNGVNCVDDCGHTIPCPGGVHRQNSNHATRHEILSKLVEEGVQRFCSPYQASANKYCNDKFPGTIARRSKGFGNNVEVAWRCYEKASLLYSVYAECASNCGTTWYCPGGRRGTSTELDKRHYTEEEGIRQAIGSVDSPCSEVEVCLPKDENPPLCLDESGQISRT
# B2: FaeGab (Escherichia coli) (protein)
# chain: WMTGDFNGSVDIGGSITADDYRQKWEWKVGTGLNGFGNVLNDLTNGGTKLTITVTGNKPILLGRTKEAFATPVSGGVDGIPQIAFTDYEGASVKLRNTDGETNKGLAYFVLPMKNAEGTKVGSVKVNASYAGVFGKGGVTSADGELFSLFADGLRAIFYGGLTTTVSGAALTSGSAAAARTELFGSLSRNDILGQIQRVNANITSLVDVAGSYREDMEYTDGTVVSAAYALGIANGQTIEATFNQAVTTSTQWSAPLNVAITYY
# Assays:
# Test in all cases: glycan array binding signal (z-score within array); higher = stronger binding
# Conditions in all cases: glycan notation: IUPAC condensed, linker removed
# [1] = biological target: Fuc(a1-2)Gal(b1-4)[Fuc(a1-3)]GlcNAc(b1-3)Gal(b1-4)Glc
# Outline: (§1)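 Negative Z-scores can be read as non-binding. The Z-score is calculated within each array and then averaged across arrays of one protein sequence at different concentrations or buffers and across linkers. Arrays, 3228 in all, were curated from the Consortium for Functional Glycomics database and kept only where the protein sequence was available.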
# [2] = biological target: Fuc(a1-2)[Gal(a1-3)]Gal(b1-4)GlcNAc(b1-3)Gal(b1-4)Glc
# Outline: as §1
# [3] = biological target: Fuc(a1-3)[Gal3S(b1-4)]Glc
# Outline: as §1
# Fuc(a1-6)GlcNAc = biological target: Fuc(a1-6)GlcNAc
# Outline: as §1
# [4] = biological target: Gal(b1-4)GlcNAc(b1-3)[Gal(b1-4)GlcNAc(b1-6)]Gal(b1-4)GlcNAc(b1-3)[Gal(b1-4)GlcNAc(b1-6)]Gal(b1-4)GlcNAc(b1-3)[Gal(b1-4)GlcNAc(b1-6)]Gal(b1-4)GlcNAc(b1-3)[Gal(b1-4)GlcNAc(b1-6)]Gal(b1-4)GlcNAc(b1-3)Gal(b1-4)Glc
# Outline: as §1
# [5] = biological target: Glc(b1-3)Glc(b1-3)Glc(b1-3)Glc(b1-3)Glc(b1-3)Glc(b1-3)Glc
# Outline: as §1
# Glc(b1-4)Glc = biological target: Glc(b1-4)Glc
# Outline: as §1
# [6] = biological target: Glc(b1-4)Glc(b1-4)Glc(b1-4)Glc(b1-4)Glc(b1-4)Glc(b1-4)Glc(b1-4)Glc(b1-4)Glc
# Outline: as §1
# [7] = biological target: Glc(b1-4)Glc(b1-4)Glc(b1-4)Glc(b1-4)Glc(b1-4)Glc(b1-4)Glc(b1-4)Glc(b1-4)Glc(b1-4)Glc
# Outline: as §1
# [8] = biological target: GlcNAc(a1-4)Gal(b1-3)[Fuc(a1-2)]Gal
# Outline: as §1
# [9] = biological target: Kdn(a2-3)[GalNAc(b1-4)]Gal(b1-3)GlcNAc
# Outline: as §1
# Man(a1-6)Man = biological target: Man(a1-6)Man
# Outline: as §1
# [10] = biological target: Neu5Ac(a2-3)Gal(b1-4)GlcNAc(b1-2)Man(a1-3)[Neu5Ac(a2-3)Gal(b1-4)GlcNAc(b1-2)Man(a1-6)]Man(b1-4)GlcNAc(b1-4)[Fuc(a1-6)]GlcNAc
# Outline: as §1
# [11] = biological target: Neu5Ac(a2-3)Gal(b1-4)GlcNAc6S(b1-3)Gal6S(b1-3)GlcNAc6S
# Outline: as §1
# [12] = biological target: Neu5Ac(a2-3)Gal(b1-4)[Fuc(a1-3)]GlcNAc(b1-3)Gal(b1-4)Glc
# Outline: as §1
# [13] = biological target: Neu5Ac(a2-3)Gal6S(b1-4)[Fuc(a1-3)]GlcNAc6S(b1-3)Gal(b1-4)Glc
# Outline: as §1
# [14] = biological target: Neu5Ac(a2-3)[GalNAc(b1-4)]Gal(b1-3)GalNAc(b1-4)[Neu5Ac(a2-3)]Gal(b1-4)Glc
# Outline: as §1
# [15] = biological target: Neu5Ac(a2-3)[GalNAc(b1-4)]Gal(b1-4)Glc
# Outline: as §1
# Neu5Ac(a2-6)Gal(b1-4)Glc = biological target: Neu5Ac(a2-6)Gal(b1-4)Glc
# Outline: as §1
# [16] = biological target: Neu5Ac(a2-8)Neu5Ac(a2-3)Gal(b1-3)GalNAc(b1-4)[Neu5Ac(a2-8)Neu5Ac(a2-3)]Gal(b1-4)Glc
# Outline: as §1
# [17] = biological target: Neu5Gc(a2-3)Gal(b1-3)GlcNAc(b1-3)Gal(b1-4)Glc
# Outline: as §1
# [18] = biological target: Neu5Gc(a2-3)[GalNAc(b1-4)]Gal
# Outline: as §1
# [19] = biological target: Neu5Gc(a2-6)Gal(b1-3)GlcNAc(b1-3)Gal(b1-4)Glc
# Outline: as §1
# [20] = biological target: Neu5Gc(a2-6)Gal(b1-4)GlcNAc(b1-2)Man(a1-3)[Neu5Gc(a2-6)Gal(b1-4)GlcNAc(b1-2)Man(a1-6)]Man(b1-4)GlcNAc(b1-4)GlcNAc
# Outline: as §1
# Neu5Gc(a2-6)GalNAc = biological target: Neu5Gc(a2-6)GalNAc
# Outline: as §1
# [21] = biological target: Xyl(a1-6)Glc(b1-4)[Xyl(a1-6)]Glc(b1-4)[Xyl(a1-6)]Glc(b1-4)Glc
# Outline: as §1
# [22] = biological target: Fuc(a1-2)Gal(b1-4)[Fuc(a1-3)]GlcNAc(b1-3)Gal(b1-4)[Fuc(a1-3)]GlcNAc(b1-3)Gal(b1-4)[Fuc(a1-3)]GlcNAc
# Outline: as §1
# Gal(a1-3)Gal = biological target: Gal(a1-3)Gal
# Outline: as §1
# [23] = biological target: Gal(b1-3)GlcNAc(b1-3)Gal(b1-4)GlcNAc
# Outline: as §1
# Gal3S(b1-3)GlcNAc = biological target: Gal3S(b1-3)GlcNAc
# Outline: as §1
# Gal6S(b1-4)GlcNAc = biological target: Gal6S(b1-4)GlcNAc
# Outline: as §1
# Glc(a1-4)Glc = biological target: Glc(a1-4)Glc
# Outline: as §1
# Glc(a1-6)Glc(a1-6)Glc = biological target: Glc(a1-6)Glc(a1-6)Glc
# Outline: as §1
# [24] = biological target: GlcNAc(b1-4)GlcNAc(b1-4)GlcNAc
# Outline: as §1
# [25] = biological target: Man(a1-2)Man(a1-2)Man(a1-6)[Man(a1-3)]Man
# Outline: as §1
# Neu5Ac(a2-3)Gal = biological target: Neu5Ac(a2-3)Gal
# Outline: as §1
# [26] = biological target: Neu5Ac(a2-3)[Neu5Ac(a2-6)]GalNAc
# Outline: as §1
# [27] = biological target: Neu5Ac(a2-6)Gal(b1-4)GlcNAc(b1-3)Gal(b1-4)[Fuc(a1-3)]GlcNAc(b1-3)Gal(b1-4)[Fuc(a1-3)]GlcNAc
# Outline: as §1
# [28] = biological target: Neu5Ac(a2-8)Neu5Ac(a2-8)Neu5Ac(a2-8)Neu5Ac(a2-3)[GalNAc(b1-4)]Gal(b1-4)Glc
# Outline: as §1
# [29] = biological target: Neu5Ac(b2-6)Gal(b1-4)GlcNAc
# Outline: as §1
# [30] = biological target: Neu5Gc(a2-6)Gal(b1-4)GlcNAc
# Outline: as §1
binder,measurement,setting,value
B1,glycan array binding signal (z-score),[1],-0.296
same,glycan array binding signal (z-score),[2],-0.253
same,glycan array binding signal (z-score),[3],-0.041
same,glycan array binding signal (z-score),Fuc(a1-6)GlcNAc,-0.287
same,glycan array binding signal (z-score),[4],-0.287
same,glycan array binding signal (z-score),[5],-0.287
same,glycan array binding signal (z-score),Glc(b1-4)Glc,-0.287
same,glycan array binding signal (z-score),[6],-0.287
same,glycan array binding signal (z-score),[7],-0.287
same,glycan array binding signal (z-score),[8],-0.299
same,glycan array binding signal (z-score),[9],-0.274
same,glycan array binding signal (z-score),Man(a1-6)Man,-0.312
same,glycan array binding signal (z-score),[10],2.46
same,glycan array binding signal (z-score),[11],4.52
same,glycan array binding signal (z-score),[12],0.087
same,glycan array binding signal (z-score),[13],2.46
same,glycan array binding signal (z-score),[14],1.29
same,glycan array binding signal (z-score),[15],2.98
same,glycan array binding signal (z-score),Neu5Ac(a2-6)Gal(b1-4)Glc,-0.342
same,glycan array binding signal (z-score),[16],-0.411
same,glycan array binding signal (z-score),[17],2.33
same,glycan array binding signal (z-score),[18],4.78
same,glycan array binding signal (z-score),[19],2.08
same,glycan array binding signal (z-score),[20],0.198
same,glycan array binding signal (z-score),Neu5Gc(a2-6)GalNAc,4.8
same,glycan array binding signal (z-score),[21],-0.287
B2,glycan array binding signal (z-score),[22],-0.302
same,glycan array binding signal (z-score),Gal(a1-3)Gal,0.089
same,glycan array binding signal (z-score),[23],-0.347
same,glycan array binding signal (z-score),Gal3S(b1-3)GlcNAc,-0.012
same,glycan array binding signal (z-score),Gal6S(b1-4)GlcNAc,-0.201
same,glycan array binding signal (z-score),Glc(a1-4)Glc,8.87
same,glycan array binding signal (z-score),Glc(a1-6)Glc(a1-6)Glc,10.2
same,glycan array binding signal (z-score),Glc(b1-4)Glc,4.4
same,glycan array binding signal (z-score),[24],0.132
same,glycan array binding signal (z-score),[25],1.91
same,glycan array binding signal (z-score),Neu5Ac(a2-3)Gal,-0.477
same,glycan array binding signal (z-score),[26],-0.489
same,glycan array binding signal (z-score),[27],-0.433
same,glycan array binding signal (z-score),[28],-0.352
same,glycan array binding signal (z-score),[29],-0.473
same,glycan array binding signal (z-score),[30],-0.5
